This is part of a sample that, as a whole, favours compounds with a hit. Of some 83,000 tested, about 20% had one in any assay.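 Interpretation: 100, growth as untreated; towards 0, rising growth inhibition; 0, no net growth; 0 to -100, cell death. Compounds scoring below 10 were considered active.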 Unmarked numbers belong to inactive results. Calls of active or inactive are those of the source.
Tests used:
Assay in all cases: NCI-60 one-dose screen, 48 h (100 = growth as untreated, 0 = no growth, -100 = all killed)
Settings in all cases: 10 µM unless noted
[1] = test system: T-47D breast
[2] = test system: BT-549 breast
[3] = test system: MDA-MB-435 melanoma
[4] = test system: SW-620 colon
[5] = test system: HCT-116 colon
[6] = test system: HCC-2998 colon
[7] = test system: KM12 colon
[8] = test system: MDA-MB-468 breast
[9] = test system: MCF7 breast

Structure (SMILES) | growth [1] | growth [2] | growth [3] | growth [4] | growth [5] | growth [6] | growth [7] | growth [8] | growth [9]
CCOC(=O)/C=C/c1cccc2c1C(=O)NC(C)(c1cc3cc(Cl)ccc3oc1=O)N2 (stereo not drawn) | 16.3% | 24.7% | 42.1% | 40.9% | 17.6% | 38.7% | 26% | 3.88% (active) | –
CCCSc1nc(Nc2ccc(S(N)(=O)=O)cc2)c(C#N)c(-c2ccc(Cl)cc2)n1 | 86.5% | 77.7% | 48% | 37.6% | -67.1% (active) | 8.65% (active) | 41.7% | 17.3% | –
COc1c(F)ccc(C(=O)Nc2ccc3nc(NC(=O)C4CCCN(S(=O)(=O)c5cccc(Cl)c5)C4)sc3c2)c1F (stereo not drawn) | 53.1% | 76% | 90.9% | 98.6% | 64.4% | 102% | 82.2% | 88.8% | –
Clc1cccc(N/N=C/c2c[nH]c3ccc(Br)cc23)n1 | 22% | -6.46% (active) | -0.779% (active) | 6.71% (active) | 8.25% (active) | -9.69% (active) | 4.64% (active) | -10.3% (active) | –
Cn1cc(-c2cc3nc(-c4cn(C)c5ncccc45)cc(N)n3n2)c2cc(Cl)ccc21 | -70.9% (active) | -94.6% (active) | -81.1% (active) | -86.3% (active) | -94.4% (active) | -97.8% (active) | -37.2% (active) | -95.5% (active) | –
Brc1ccc(N/N=C/c2c[nH]c3ccc(Br)cc23)nc1 | 1.46% (active) | -22.6% (active) | -25% (active) | -71.3% (active) | -72.9% (active) | -94% (active) | -57% (active) | -63.5% (active) | –
CN(C)c1ccnc(NCCCSC(c2ccccc2)(c2ccccc2)c2ccccc2)c1 | 28% | 48.9% | 11.3% | 8.86% (active) | -82.3% (active) | 12.2% | 46.7% | -34.9% (active) | –
C=C1CC[C@@H]2[C@]3(C)COC(c4cn[nH]c4-c4ccc(Br)cc4)O[C@@H]3CC[C@@]2(C)[C@@H]1C/C=C1/C(=O)OCC1O (stereo partly drawn) | 12.2% | -96.6% (active) | -64.4% (active) | -70.5% (active) | -93.5% (active) | -98% (active) | -64.3% (active) | -85.9% (active) | –
COc1c(F)ccc(C(=O)Nc2ccc3nc(NC(=O)C4CCCN(S(=O)(=O)c5ccc(C#N)cc5)C4)sc3c2)c1F (stereo not drawn) | 61.9% | 75.8% | 105% | 102% | 74% | 119% | 96.3% | 86.2% | –
CCCn1cc(-c2nc(Nc3ccc(C(=O)NCCCCNc4cccc5c4C(=O)N(C4CCC(=O)NC4=O)C5=O)cc3)nc3[nH]ccc23)cn1 (stereo not drawn) | -11% (active) | -36.1% (active) | 34.2% | 9.12% (active) | 72.3% | 5.84% (active) | 6.05% (active) | -36.3% (active) | –
CCOC(=O)c1ccc(Nc2nc(NN)nc(-c3ccc(OC)cc3)c2C#N)cc1 | 84.9% | 116% | 62.6% | 104% | 101% | 81% | 93.9% | 119% | –
CCOc1ccc(-c2c(C#N)c(-c3ccc(Cl)cc3)nc3n[nH]c(-c4ccc(Cl)cc4)c23)cc1OC | 25.1% | 67.6% | 56.8% | – | 31.4% | 53.4% | 30.2% | 50.5% | 26.2%
CC(=O)Oc1ccccc1C(=O)[Se]CC(=O)Nc1cccc(C(F)(F)F)c1 | 56.5% | -91% (active) | -29.7% (active) | – | -47.7% (active) | 60% | 25.3% | -88.8% (active) | 3.36% (active)
Clc1cccc(Cl)c1/C=C/c1cc(/C=C/c2ccc(Br)cc2)c2ccccc2n1 | 81.2% | 91.2% | 99.9% | – | 95.8% | 118% | 102% | 111% | 83.3%
O=c1c2ccccc2nc(-c2ccccc2)n1/N=C/c1ccc2ccccc2c1 | 56.4% | 51.8% | 55% | – | 22.1% | 57.5% | 45% | 67.2% | 34.2%
N#Cc1c(-c2cccc3ccccc23)cc(-c2cccc(OCC(=O)O)c2)[nH]c1=O | 105% | 114% | 101% | – | 103% | 110% | 103% | 98.7% | 96.1%

Structure (SMILES) | growth [1] | growth [2] | growth [3] | growth [4] | growth [5] | growth [6] | growth [7] | growth [8] | growth [9]
CNC(=O)c1cc(Oc2ccc3nc(NC(=O)Nc4cccc(OC(F)(F)F)c4)sc3c2)ccn1 | 47.4% | 0.174% (active) | 53.9% | – | 17.2% | 46.8% | 53.1% | 1.5% (active) | 39.2%
CSc1ccccc1NC(=O)c1ccc2nn(/C(C#N)=C/c3ccccn3)nc2c1 | -78.4% (active) | -98.4% (active) | -18.2% (active) | – | -97.4% (active) | -94.5% (active) | -44.9% (active) | -84.2% (active) | -82.4% (active)
CC1=C(C(=O)c2ccccc2)C(c2cccc(Cl)c2Cl)n2c(nc3ccccc32)N1 (stereo not drawn) | 76.6% | 52.4% | 72.1% | – | 50.1% | 88% | 92% | -38.3% (active) | 26.7%
COc1cc(-c2ccc(/C=N/NC(=O)c3[nH]c4ccc(Br)cc4c3-c3ccccc3)o2)cc(OC)c1OC | 85.7% | 95.4% | 90.3% | – | 76.7% | 110% | 82.3% | 88.6% | 70%
COc1ccc([C@H](C)Nc2nc(Cl)nc3ccccc23)cc1 | 49.4% | 60.3% | 45.8% | – | 20.9% | 93.6% | 43% | 15.1% | 28.8%
CSc1ccccc1NC(=O)c1ccc2nnn(/C(C#N)=C/c3ccccn3)c2c1 | -73.2% (active) | -99.5% (active) | -55.8% (active) | – | -96.5% (active) | -97.8% (active) | -66.9% (active) | -92% (active) | -81.4% (active)
CC1=C(C(=O)OCc2ccccc2)C(c2c(O)cc(O)cc2O)n2c(nc3ccccc32)N1 (stereo not drawn) | 62.6% | 55% | 1.29% (active) | – | 26.1% | 86.4% | 46.3% | -27.4% (active) | 25%
CC(=O)Oc1ccccc1C(=O)[Se]C(=NC1CCCCC1)NC1CCCCC1 | -43.3% (active) | -91.7% (active) | -77.2% (active) | – | -69.9% (active) | -92.6% (active) | -67.8% (active) | -77.8% (active) | -82.1% (active)
O=C(O)c1cccc(-c2ccc(/C=N/NC(=O)c3[nH]c4ccc(Br)cc4c3-c3ccccc3)o2)c1 | 55.3% | 34.7% | 43.9% | – | 66.2% | 84.8% | 79.3% | -12.6% (active) | 53.1%
Cc1ccc2c(N)c(C(=O)Nc3ccc(OC(F)(F)F)cc3)sc2n1 | 27.3% | 86.8% | 68.9% | – | 58.8% | 90.9% | 66.5% | 15.9% | 39.4%
O=C(N/N=C/c1ccc(-c2ccc(O)cc2)s1)c1[nH]c2ccc(Br)cc2c1-c1ccccc1 | 12.4% | -12.1% (active) | 2.37% (active) | – | 1.35% (active) | 7.81% (active) | 7.71% (active) | 5.96% (active) | 6.81% (active)
CCCCOc1ccc(NC(=O)c2sc3nc(C)ccc3c2N)cc1 | 15% | -11.6% (active) | 39.7% | – | -67.4% (active) | 21.2% | 26.2% | -48.4% (active) | 18.1%
CC(=O)Nc1cccc(Nc2nc(NCc3ccccc3)c3ccccc3n2)c1 | -60.1% (active) | -86.8% (active) | -92.8% (active) | – | -74.7% (active) | -98.8% (active) | -66% (active) | -93.7% (active) | -77.2% (active)
COc1cccc(-c2c(C#N)c(-c3ccc(Cl)cc3)nc3n[nH]c(-c4ccc(Cl)cc4)c23)c1 | 9.68% (active) | 44% | 46% | – | 20.6% | 56.6% | 32.5% | 61% | 36.2%
O=C(N/N=C/c1ccc(-c2ccc(O)cc2)o1)c1[nH]c2ccc(Br)cc2c1-c1ccccc1 | 19% | -13.3% (active) | -14.7% (active) | – | 4.35% (active) | -23.6% (active) | 2.17% (active) | -16.6% (active) | -3.44% (active)

Reference: PubChem BioAssay (NCI)
